Laboratory results reported in PubChem BioAssay AID1159580 (chemical genetic matrix, 2015).
The whole screen tested about 5,500 compounds, of which about 2,000 (36%) were called active. Not shown: some 18% with an inconclusive outcome. No stated cut-off is given here; in the data, active means normalized growth mostly below about 0.91 (no sharp cut-off); inconclusive means no clear call, values can overlap the other calls; inactive means mostly above about 0.92. The list shows a part of the results.

Assay: chemical genetic growth profiling, strain panel (AID 1159580);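 further: tested at 20 µM; growth read once vehicle control cultures reached saturation at 30 °C; 1 = growth at the plate median or of vehicle wells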
Settings: S. cerevisiae deletion strains, growth OD

Measured: normalized growth

COc1cc(OC)c2c(=O)c(-c3ccccc3)coc2c1
inactive: locus YAL021C, strain ccr4, stronger effect = lower value 0.991 | locus YAL030W, strain snc1, stronger effect = lower value 0.991 | locus YBL061C, strain skt5, stronger effect = lower value 0.958 | locus YBR009C, strain hhf1, stronger effect = lower value 0.928 | locus YBR023C, strain chs3, stronger effect = lower value 0.915 | locus YBR171W, strain sec66, stronger effect = lower value 1.01 | locus YBR231C, strain swc5, stronger effect = lower value 0.951 | locus YBR279W, strain paf1, stronger effect = lower value 0.953 | locus YCL011C, strain gbp2, stronger effect = lower value 0.936 | locus YCL016C, strain dcc1, stronger effect = lower value 0.965 | locus YCL069W, strain vba3, stronger effect = lower value 0.982 | locus YCR088W, strain abp1, stronger effect = lower value 0.993 | locus YDL005C, strain med2, stronger effect = lower value 1.04 | locus YDL040C, strain nat1, stronger effect = lower value 0.99 | locus YDR001C, strain nth1, stronger effect = lower value 0.994 | locus YDR069C, strain doa4, stronger effect = lower value 1.02 | locus YDR137W, strain rgp1, stronger effect = lower value 0.911 | locus YDR159W, strain sac3, stronger effect = lower value 0.963 | locus YDR297W, strain sur2, stronger effect = lower value 0.995 | locus YDR334W, strain swr1, stronger effect = lower value 1 | locus YDR335W, strain msn5, stronger effect = lower value 0.98 | locus YEL003W, strain gim4, stronger effect = lower value 0.967 | locus YEL037C, strain rad23, stronger effect = lower value 0.998 | locus YEL061C, strain CIN8 (second series), stronger effect = lower value 1 | locus YER015W, strain faa2, stronger effect = lower value 0.956 | locus YER016W, strain bim1, stronger effect = lower value 1 | locus YER111C, strain swi4, stronger effect = lower value 1.02 | locus YFR010W, strain ubp6, stronger effect = lower value 1.01 | locus YGL167C, strain pmr1, stronger effect = lower value 0.985 | locus YGL173C, strain kem1, stronger effect = lower value 0.985 | locus YGL227W, strain vid30, stronger effect = lower value 1 | locus YGL253W, strain hxk2, stronger effect = lower value 0.935 | locus YHR013C, strain ard1, stronger effect = lower value 0.974 | locus YHR027C, strain rpn1, stronger effect = lower value 1 | locus YJL092W, strain hpr5, stronger effect = lower value 0.994 | locus YJL095W, strain BCK1 (second series), stronger effect = lower value 0.979 | locus YJL115W, strain asf1, stronger effect = lower value 1 | locus YJL129C, strain trk1, stronger effect = lower value 0.964 | locus YJL154C, strain vps35, stronger effect = lower value 1 | locus YJL164C, strain tpk1, stronger effect = lower value 0.935 | locus YJL166W, strain qcr8, stronger effect = lower value 0.934 | locus YJL187C, strain SWE1, stronger effect = lower value 0.997 | locus YKL160W, strain elf1, stronger effect = lower value 0.93 | locus YKR026C, strain gcn3, stronger effect = lower value 0.99 | locus YKR091W, strain srl3, stronger effect = lower value 0.996 | locus YLL001W, strain dnm1, stronger effect = lower value 0.941 | locus YLL026W, stronger effect = lower value 0.99 | locus YLL041C, strain sdh2, stronger effect = lower value 0.991 | locus YLR027C, strain aat2, stronger effect = lower value 0.947 | locus YLR221C, strain rsa3, stronger effect = lower value 0.947 | locus YLR258W, strain gsy2, stronger effect = lower value 0.925 | locus YLR262C, strain YPT6 (second series), stronger effect = lower value 0.91 | locus YLR342W, strain FKS1, stronger effect = lower value 0.911 | locus YLR357W, strain rsc2, stronger effect = lower value 1.03 | locus YLR370C, strain arc18, stronger effect = lower value 0.939 | locus YLR384C, strain iki3, stronger effect = lower value 1 | locus YML120C, strain ndi1, stronger effect = lower value 0.946 | locus YMR058W, strain fet3, stronger effect = lower value 0.978 | locus YMR125W, strain sto1, stronger effect = lower value 0.971 | locus YMR129W, stronger effect = lower value 0.999 | locus YMR205C, strain PFK2, stronger effect = lower value 0.954 | locus YMR231W, strain pep5, stronger effect = lower value 0.994 | locus YNL209W, strain ssb2, stronger effect = lower value 0.984 | locus YNL248C, strain rpa49, stronger effect = lower value 0.995 | locus YNL322C, strain KRE1 (second series), stronger effect = lower value 0.972 | locus YNR049C, strain mso1, stronger effect = lower value 1.01 | locus YOR001W, strain rrp6, stronger effect = lower value 0.96 | locus YOR070C, strain gyp1, stronger effect = lower value 0.976 | locus YOR080W, strain dia2, stronger effect = lower value 1.01 | locus YOR083W, strain WHI5, stronger effect = lower value 0.902 | locus YOR106W, strain vam3, stronger effect = lower value 0.89 | locus YOR265W, strain rbl2, stronger effect = lower value 1 | locus YOR290C, strain snf2, stronger effect = lower value 0.893 | locus YPL051W, strain arl3, stronger effect = lower value 0.936 | locus YPL078C, strain atp4, stronger effect = lower value 0.933 | locus YPL106C, strain sse1, stronger effect = lower value 1.01 | locus YPL240C, strain hsp82, stronger effect = lower value 0.986
active: locus YAL026C, strain drs2, stronger effect = lower value 0.895 | locus YDR195W, strain ref2 1.22 [resistant] | locus YDR392W, strain spt3, stronger effect = lower value 0.637 | locus YER155C, strain BEM2 (second series), stronger effect = lower value 0.596 | locus YGL240W, strain doc1, stronger effect = lower value 0.835 | locus YHR142W, strain chs7, stronger effect = lower value 0.824 | locus YLR320W, strain mms22, stronger effect = lower value 0.87 | locus YNL071W, strain lat1, stronger effect = lower value 0.807 | locus YOR270C, strain vph1, stronger effect = lower value 0.767
